According to PubChem BioAssay (NCATS):
Where “and” joins values, the source holds several entries; their conditions need not be identical. Identical values can stand only once. Records with an inconclusive call do not appear. Calls of active or inactive are those of the source. Calls follow the shape of the dose curve; as a rule, active = well fitted inhibition curve with a large enough effect; inconclusive = small, poorly fitted or top-dose-only effect; inactive = flat fitted curve, though single readings scatter.

These molecules were tested on KB-3-1 (assay: Cytotoxic Profiling of Annotated Libraries Using Quantitative High-Throughput Screening (AID 1296008; also: nearly all actives have a fitted effect of over 60% in size)). Conditions: Five cell lines viability, CellTiter-Glo ATP luminescence, 48-72 h; max response: stronger effect = lower value.
From the text: Cell-based phenotypic screening is a commonly used approach to discover biological pathways, novel drug targets, chemical probes and high-quality hit-to-lead molecules. Many hits identified from high-throughput screening campaign are ruled out through a series of follow-up potency, selectivity/specificity, and cytotoxicity assays. Prioritization of molecules with little or no cytotoxicity for a more in-depth downstream evaluation influence the future direction of projects, so cytotoxicity profiling of the screening libraries at early stage is essential for increasing the likelihood of candidate success. […] For the annotated library, we also examined the primary targets and mechanistic pathways regularly associated with cell death. To our knowledge, this is the first study to use high-throughput screening to profile large libraries for cytotoxicity assessment in both normal and cancer cell lines. In summary, the results generated here constitutes a valuable resource for the scientific community and provides insight on identifying cytotoxic compounds with particular mechanisms of action, and prioritizing compounds with suitable cytotoxicity profile for further evaluation.
A pintool (Kalypsys) was used to transfer 23 nL of compound solution to the 1536-well assay plates. After 48 or 72 hr incubation at 37 degree Celsius, 5% CO2 and 95% humidity, 2.5 uL of CellTiter-Glo (Promega) was dispensed into each well using a dispenser (Aspect Automation, St. Paul, MN) with solenoid valves (Lee Valves, Westbrook CT). Plates were left at room temperature for 10 min before imaging the ATP-coupled luminescence using a ViewLux microplate imager (PerkinElmer, Waltham, MA).
% is scaled to controls: 0 for no effect and ±100 for the full control effect.

Row | SMILES | max response | outcome
1 | C[C@]12CC[C@@H]3c4ccc(O)cc4CC[C@H]3[C@@H]1CC[C@@H]2OC(=O)CCC1CCCC1 | -5.64% (inactive) and 15.4% (inactive) | 
2 | CCN(CC)CCOC(=O)C1(C2CCCCC2)CCCCC1 | -11.2% (inactive) | 
3 | Nc1ncnc2c1ncn2[C@@H]1O[C@H](CO)[C@@H](O)[C@H]1O | 15.4% (inactive) | 
4 | CC1CC(OC(=O)C(O)c2ccccc2)CC(C)(C)N1C (stereo not given) | 1.03% (inactive) and 0.565% (inactive) | 
5 | CN(C)CC[C@@H](c1ccc(Cl)cc1)c1ccccn1 | -22.8% (inactive) | 
6 | OCCN1CCN(CCCN2c3ccccc3Sc3ccc(Cl)cc32)CC1 | -16% (inactive) | 
7 | CCCOC(=O)c1ccccc1 | -10.8% (inactive) | 
8 | NC(=O)c1ncn([C@@H]2O[C@H](CO)[C@@H](O)[C@H]2O)c1N | 12% (inactive) | 
9 | NS(=O)(=O)c1cc2c(cc1C(F)(F)F)NC(Cc1ccccc1)NS2(=O)=O (stereo not given) | -0.539% (inactive) | 
10 | CC(C)(C(=O)O)c1ccc(C(O)CCCN2CCC(C(O)(c3ccccc3)c3ccccc3)CC2)cc1 (stereo not given) | -2.58% (inactive) and -5.29% (inactive) | 
11 | CC1=C(/C=C/C(C)=C/C=C/C(C)=C/C(=O)O)C(C)(C)CCC1 | -14.5% (inactive) | 
12 | COc1cc(C(=O)N2CCOCC2)cc(OC)c1OC | 4.09% (inactive) and 1.86% (inactive) | 
13 | CC(C)(O)c1ccccc1CC[C@@H](SCC1(CC(=O)O)CC1)c1cccc(/C=C/c2ccc3ccc(Cl)cc3n2)c1 | -11.2% (inactive) and 6.98% (inactive) | 
14 | Nc1ccc(S(=O)(=O)Nc2nccs2)cc1 | -16.1% (inactive) | inactive
15 | c1ccc(CN(CC2=NCCN2)c2ccccc2)cc1 | -11.4% (inactive) and 8.49% (inactive) | 
16 | CCCCCCCCCCCCCCCCCCOCC(O)CO (stereo not given) | 4.03% (inactive) | 
17 | CN(C)CCN(Cc1ccccc1)c1ccccn1 | -7.24% (inactive) | 
18 | CC[N+](CC)(CC)CCOc1ccc(/C=C/c2ccccc2)cc1 | -18.6% (inactive) and -29.7% (inactive) | 

Row | SMILES | max response | outcome
19 | O=S(=O)(O)NC1CCCCC1 | -17.7% (inactive) | 
20 | Oc1cn2c(n1)Nc1ccc(Cl)c(Cl)c1C2 | -2.96% (inactive) and -14.6% (inactive) | 
21 | CC(C)c1c(C(=O)Nc2ccccc2)c(-c2ccccc2)c(-c2ccc(F)cc2)n1CC[C@@H](O)C[C@@H](O)CC(=O)O | -3.5% (inactive) | 
22 | CCC(=O)c1ccc(O)cc1 | 5.91% (inactive) | 
23 | C=CCn1c(=O)n([C@@H]2O[C@H](CO)[C@@H](O)[C@H]2O)c2nc(N)[nH]c(=O)c21 | 17% (inactive) | 
24 | O=C(CCCN1CCN(c2ccccn2)CC1)c1ccc(F)cc1 | 7.83% (inactive) and 2.47% (inactive) | 
25 | CC1=C(C/C=C(\C)CCC[C@H](C)CCC[C@H](C)CCCC(C)C)C(=O)c2ccccc2C1=O | -12.7% (inactive) | 
26 | C[C@@H]1CN(c2c(F)c(F)c3c(=O)c(C(=O)O)cn(C4CC4)c3c2F)C[C@H](C)N1 | -12.7% (inactive) | inactive
27 | CC(=O)c1ccc2c(c1)N(CCCN(C)C)c1ccccc1S2 | -1.52% (inactive) | 
28 | CCCCc1ncc(/C=C(\Cc2cccs2)C(=O)O)n1Cc1ccc(C(=O)O)cc1 | -5.45% (inactive) and 6.97% (inactive) | 
29 | O=C(O)Cc1sc(-c2ccccc2)nc1-c1ccc(Cl)cc1 | -1.67% (inactive) and -19.6% (inactive) and -27.8% (inactive) | 
30 | O=C(Oc1ccccc1C(=O)O)c1ccccc1O | -14.6% (inactive) | 
31 | OC[C@H]1O[C@@H](O[C@@H]2[C@@H](CO)O[C@](O)(CO)[C@H]2O)[C@H](O)[C@@H](O)[C@H]1O | -20% (inactive) | 
32 | C[C@@H]1C[C@H]2[C@@H]3C[C@H](F)C4=CC(=O)C=C[C@]4(C)[C@@]3(F)[C@@H](O)C[C@]2(C)[C@@]1(O)C(=O)CO | 18.2% (inactive) | inactive
33 | O=C(O)CN1C(=O)c2cccc3cccc(c23)C1=O | -7.36% (inactive) | 
34 | COc1cc2[nH]c(=O)[nH]c(=O)c2cc1OC | 35.7% (inactive) | 
35 | COc1ccc2[nH]c(S(=O)Cc3ncc(C)c(OC)c3C)nc2n1 (stereo not given) | 2.51% (inactive) | inactive
36 | O=C1O[C@H]([C@@H](O)CO)C(O)=C1O | -6.89% (inactive) and 6.42% (inactive) | 
